Bioassay records from PubChem BioAssay.
In the library only some 8% were active in any assay of this set; here they are far more common.
KB-3-1 cytotox – kills parental KB-3-1 adenocarcinoma cells; KB-3-1 viability, CellTiter-Glo ATP luminescence, 72 h; Potency, µM (titrated, usually from 46.1 µM), usual class: cytotoxic; 400,000 compounds, 1.4% hits; further: on the % scale 0 is the no-effect control and ±100 the full control effect; nearly all actives have a fitted effect of over 60% in size
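Viability of parental KB-3-1 cells, measured by CellTiter-Glo luminescence, followed a 72 h incubation at 37 °C with pinned compounds in phenol-red-free DMEM containing 10% FBS.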
KB-V1 MDR tox – KB-V1 MDR subline cytotoxicity. KB-V1 MDR cells viability, CellTiter-Glo, 72 h. Potency, µM (top dose mostly 46.1 µM), hits mostly cytotoxic. 400,000 compounds, 3.4% hits; further: on the % scale 0 is the no-effect control and ±100 the full control effect; nearly all actives have a fitted effect of over 60% in size
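Drug-selected KB-V1 cells, grown in DMEM lacking phenol red with 10% FBS, receive compound titrations; after three days at 37 degrees C, surviving cell ATP is quantified by CellTiter-Glo luminescence and responses normalized and curve-fitted.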
SW480 rerep – inducers of DNA re-replication in SW480 colon cancer cells; SW480 DNA re-replication, Hoechst DNA content imaging, 48 h; Potency, µM (titrated, usually from 46.1 µM), for inactives: top-dose re-replication activation, hits mostly activators; AID 624297; 340,000 compounds, 1.8% hits; further: % of control where 0% means no effect; nearly all actives have a fitted effect of over 55% in size
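Quantitative HTS format with DMSO vehicle controls; 48 hr drug incubation at 37 C, then 40 min Hoechst staining and scanning imager measurement at 405 nm excitation.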
MCF10A rereplic – inducers of DNA re-replication in MCF 10A breast cells; Potency, µM (series often up to 46.1 µM), for the others: at the top dose activity, positive = re-replication, usual class: activators; MCF 10A DNA re-replication, Hoechst nuclear intensity, 48 h; 350,000 compounds, 2.9% hits; further: % of control where 0% means no effect; nearly all actives have a fitted effect of over 50% in size
HT1080NT lethal – kills 2HG-producing HT-1080-NT fibrosarcoma cells | Potency, µM (series often up to 46.1 µM), without a hit: at the highest dose activity, negative = less viability, actives largely listed as cytotoxic | 360,000 compounds, 1.6% hits | AID 686970 | HT-1080-NT fibrosarcoma viability, CellTiter-Glo ATP luminescence, 48 h;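 further: NT is the 2HG producing partner of a matched IDH1 knockdown line; 0% = DMSO-treated cells and -100% = media-only wells without cells; nearly all actives have a fitted effect of over 55% in size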
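HT-1080-NT fibrosarcoma cells (2HG-overproducing), 750 cells/well in RPMI with 5% FBS, dosed after 2 h and incubated 48 h at 37C. CellTiter-Glo luminescence normalized to DMSO and no-cell wells; concentration-response curves fitted and classed.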
HT1080 IDH1KD tx – kills HT-1080 cells with IDH1 knockdown; HT-1080 IDH1 knockdown viability, ATP luminescence, 48 h; Potency, µM (series often up to 46.1 µM), for inactives: top-dose activity, negative = toxicity, hits mostly cytotoxic; 360,000 compounds, 2% hits;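 further: 0% = DMSO wells and -100% = cell-free medium wells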
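Luminescent ATP read-out (CellTiter-Glo, 10 min at room temperature) after 48 h compound exposure at 37 °C gave viability of IDH1-knockdown HT-1080 cells. Activity was normalised to DMSO and cell-free wells, then fitted as concentration-response curves.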
* hit, by the source's call; i = inactive; u = inconclusive; x = not tested or not shown; [ ] = dose if it differs, or a comment. The call rests on the fitted dose curve; in most records, active means well fitted curve in the direction sought with a large enough effect; inconclusive means small, poorly fitted or top-dose-only effect, or another doubt; inactive means no such curve, though single readings can be large; an effect the other way counts as inactive or inconclusive. Potency means the concentration at half of the fitted maximal effect.

SMILES	KB-3-1 cytotox	KB-V1 MDR tox	SW480 rerep	MCF10A rereplic	HT1080NT lethal	HT1080 IDH1KD tx
CC(CNC(=O)C1CCN(Cc2cc3ccccc3n2Cc2ccccc2)CC1)c1ccccc1 (centres undefined)	i	i	x	x	x	x
Cc1ccc(N/N=C(/Sc2nnnn2-c2ccccc2)C(=O)c2ccccc2)cc1	i	21µM*	-4%	u	0%	-4%
CCN(CC(=O)NC(C)C)C(=O)C(CCSC)NC(=O)c1cccc(C)c1 (centres undefined)	i	23µM*	-3%	2%	-1%	-2%
O=C(c1ccccc1)c1ccccc1N1C(=O)C=CC1=O	i	i	u	5.2µM*	16µM*	u
COc1ccc(NC(=O)c2nc(SC)ncc2Cl)cc1	i	i	-7%	7%	3%	10%
Cc1nn(-c2ccccc2)c(Cl)c1/C=N/NC(=O)OC(C)(C)C	i	13µM*	-12%	u	-2%	-17%
NC(Cc1ccc(Cl)cc1)c1csc(NC(=O)NCC2CCCCC2)n1 (centres undefined)	u	16µM*	x	x	16µM*	16µM*
COc1ccc(NC(=O)CCCn2c(=O)c3sccc3n(Cc3ccc(C)cc3)c2=O)cc1	i	i	-2%	u	-12%	-21%
CN1CCc2nc3sc(C(=O)Nc4ccccc4C(F)(F)F)c(N)c3cc2C1	i	i	x	x	x	x
O=C(/C=C/c1ccccc1O)c1ccccc1	i	i	u	u	22%	-14%
O=C(Nc1ccc(OC(F)(F)F)cc1)N1CCc2nc(NCc3cccc(Oc4ccccc4)c3)ncc2C1	u	13µM*	x	x	u	23µM*
COc1cccc(-c2cc(C(=O)Nc3cc(OC)c(OC)c(OC)c3)no2)c1	u	3.7µM*	u	3.7µM*	u	u
Cc1ccc(CNC(=O)CCc2c(C)nc3c(-c4ccc(F)cc4)c(C)nn3c2C)cc1	i	i	x	x	x	x
Cc1cc(C)cc(OCC(=O)NC(Cc2c[nH]c3ccccc23)C(=O)O)c1 (centres undefined)	i	i	x	x	x	x
O=C(CCSCCc1ccccn1)Nc1c(F)cc(F)cc1Br	i	16µM*	1%	u	8%	2%
COc1ccccc1Cn1c(C2CC(=O)N(c3ccccc3OC)C2)nc2ccccc21 (centres undefined)	i	i	x	x	x	x
Cc1ccc(-c2cc(C(F)F)n3ncc(C(=O)Nc4c(C)nn(Cc5ccccc5Cl)c4C)c3n2)cc1	16µM*	u	1%	22%[9.22 µM]	-27%	9%
C[C@@H](c1ccccc1)N1C[C@H]2CCCN2c2cc(Br)ccc2S1(=O)=O	u	u	16µM*	7.3µM*	u	u
COCCNc1cc(C)nc2cc(-c3ccc(C)cc3)nn12	i	u	16µM*	u	-2%	-19%
COc1cc(OC)c2c(-c3cccc(-c4ccc(O)cc4)c3)cc(=O)oc2c1	16µM*	u	u	u	u	u
O=C(Nc1ncc(Cc2ccc(SC(F)F)cc2)s1)c1ccc(OC(F)F)cc1	0.21µM*	0.33µM*	u	u	0.073µM*	0.046µM*
CC(C)N(C1=N/C(=C\c2ccco2)C(=O)N1c1ccccc1)C(C)C	i	i	u	7.3µM*	-1%	0%
CCCNC(=O)C1CC(=O)N(c2ccc(OCc3ccc(F)cc3)cc2)C1 (centres undefined)	i	i	-67%	0.65µM*	-4%	-19%
COc1ccccc1Nc1sc(C(=O)c2ccc3c(c2)OCO3)c(N)c1S(=O)(=O)c1ccccc1	i	u	x	x	x	x
COc1ccccc1N1CCN(CCCC(=O)c2ccc(F)cc2)CC1	i	i	9%	1%	-16%	-16%
SMILES	KB-3-1 cytotox	KB-V1 MDR tox	SW480 rerep	MCF10A rereplic	HT1080NT lethal	HT1080 IDH1KD tx
CC(C)n1ncc2c(C(=O)N3CCN(Cc4ccc(Cl)s4)CC3)cc(C3CC3)nc21	u	8.2µM*	5%	u	3%	-12%
CCOC(=O)c1ccc(NC(=O)c2cn3c4c(ccc(Cl)c4c2=O)OC(C)C3)cc1 (centres undefined)	i	u	x	x	x	x
Cc1ccc2oc(C(=O)Nc3cccc(Cl)c3)cc(=O)c2c1	i	i	x	x	x	x
O=C(Nc1cccc2ncccc12)c1ccc(OCc2ccccc2)cc1	i	u	-33%	1.5µM*	-23%	-17%
Cc1ccc(Cl)cc1N1CCN(C(=O)CCS(=O)(=O)c2cc(Br)cc3c2N(C(=O)C2CC2)CC3)CC1	i	i	x	x	x	x
CCCCNC(=S)Nc1ccc(Cl)cc1	i	16µM*	3%	15%	-4%	-3%
COc1ccc(NC(=O)C(NC(=O)/C=C\c2ccc3c(c2)OCO3)c2ccc(C)cc2)cc1 (centres undefined)	i	i	x	x	x	x
COc1cc2c(cc1OC)C(c1cccc(Br)c1)CC(=O)N2 (centres undefined)	i	i	-69%	u	-2%	-17%
CCCCCOc1ccc(C(=O)OC(C)C(=O)NCc2ccco2)cc1 (centres undefined)	u	u	u	-2%	u	21µM*
CCOc1ncccc1C(=O)NCc1ccccc1Cl	i	i	u	0.92µM*	0%	2%
COc1ccc(NC(=O)/C=C/c2ccc(OC(F)F)cc2)cn1	i	i	u	21µM*	-13%	u
CCN(CC)c1ccc(-c2nnc(SCC(=O)NCc3ccco3)n2CC)cc1	i	i	x	x	x	x
CNC(=O)c1ccc2c(c1)N=C(C)c1cc(C)ccc1S2	18µM*	u	x	x	x	x
CCOC(=O)c1c(NC(=O)CN2C(=O)c3ccccc3C2=O)sc(Cc2ccc3c(c2)OCO3)c1C	i	i	-1%	12%	19%	3%
